The results in this text go back to PubChem BioAssay AID1907 (The Scripps Research Institute Molecular Screening Center, 2009).

The campaign covered roughly 1,900 compounds. About 1,200 (63%) were called active. The set was probably picked from earlier hits. Not all results are given here. Unmarked numbers belong to inactive results. Cut-off read from the data, not from the text of the source: active = inhibition above about 22%; inactive = the rest.

For orientation: inhibition means the relative decrease from the control value, in per cent.

The experiment can be described thus: cytotoxic compounds in IEC-6 epithelial cells, confirmation, cytotoxicity control, cell-based, luminescence (AID 1907).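 Note: 0% = vehicle and 100% = reference cytotoxic drug.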 The following applies: IEC-6 rat intestinal epithelial viability, at 5 µM, active compounds read high.
Turning to `CC1=CC(=Cc2sc3ccccc3[n+]2C)C=C(C)O1`, the inhibition was 32.9% (active).

Turning to `Cc1cc2ccccn2c1C(C[N+](=O)[O-])c1c(F)cccc1Cl` (stereo not drawn), the inhibition was 10.8%.

With `COc1cc(-n2c(=S)[nH]c3ccc(C)cc3c2=O)c(Cl)cc1Cl`, the inhibition is -14.8%.
